IMPase Li cell: membrane-permeable IMPase blocker, potentiated with lithium; Potency, µM (series often up to 59.4 µM), for inactives: at the top dose activity, negative = IMPase inhibition, actives largely listed as inhibitors; AID 1457; CHO-M1 cells, IP1 TR-FRET (IP-One), carbachol + lithium; actives 0.35% (n = 210,000); active = well fitted curve in the direction sought with a large enough effect; inconclusive = small, poorly fitted or top-dose-only effect, or another doubt; inactive = no such curve, though single readings can be large; an effect the other way counts as inactive or inconclusive;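 also: IP1 builds up when IMPase is blocked and the TR-FRET signal falls; potency is read from the fitted curve at half-maximal effect; plate controls were basal vehicle for no effect and high inhibitor control for full effect; nearly all actives have a fitted effect of over 50% in size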
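CHO cells stably expressing M1 receptor (2000/well) were cultured 16–30 h, then exposed to compounds with a small lithium addition for 30 min at 37C. IP1 was measured by TR-FRET competition; AC50 from Hill fits.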
IMPase inh: membrane-permeable compound that blocks inositol monophosphatase | P97697 | CHO-M1 cells, IP1 accumulation, HTRF TR-FRET ratio | inhibition (IP1 accumulation), % at 46.1 µM | 120,000 tested, under 10 active; active = well fitted curve in the direction sought with a large enough effect in the signal ratio, not every such curve was filed as active; inconclusive = small, poorly fitted or top-dose-only effect, or a change in a side signal; inactive = no such curve, though single readings can be large or run the other way; the % refers to the signal ratio;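 also: cells stimulated with carbachol in lithium chloride buffer; plate controls were DMSO basal wells for no effect and reference inhibitor wells for full effect; higher means more IMPase inhibition seen as more IP1 and lower FRET ratio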
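Seeded CHO-M1 cells were dosed with compound at up to 46 uM, stimulated with carbachol for 30 min, then lysed in IP-One detection reagents. Higher IP1 lowers the TR-FRET signal.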
12-hLO inh: 12-hLO (ALOX12) enzyme inhibition; P18054; purified 12-hLO, xylenol orange hydroperoxide absorbance; Potency, µM (doses to about 57.1 µM), for the others: at the highest dose activity change, negative = inhibition, usual class: inhibitors; actives 0.12% (n = 150,000); active = well fitted curve in the direction sought with a large enough effect; inconclusive = small, poorly fitted or top-dose-only effect, or another doubt; inactive = no such curve, though single readings can be large; an effect the other way counts as inactive or inconclusive; also: potency is read from the fitted curve at half-maximal effect; nearly all actives have a fitted effect of over 55% in size
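Hydroperoxide output read as Fe(III)-xylenol orange absorbance, 573-to-405 nm ratio, after 30 min reaction with 40 uM arachidonic acid. Enzyme: 150 nM purified human 12hLO, 15 min compound preincubation; 25 mM Hepes pH 7.0, room temperature.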
HPGD inh: inhibitors of human 15-hydroxyprostaglandin dehydrogenase (HPGD). purified HPGD, NADH fluorescence kinetic, PGE2 substrate. Potency, µM, for the others: at the highest dose activity change, negative = inhibition, most hits filed as inhibitors. actives 4.3% (n = 150,000). AID 894; also: potency is read from the fitted curve at half-maximal effect
Target sequence (P15428 whole entry, looked up): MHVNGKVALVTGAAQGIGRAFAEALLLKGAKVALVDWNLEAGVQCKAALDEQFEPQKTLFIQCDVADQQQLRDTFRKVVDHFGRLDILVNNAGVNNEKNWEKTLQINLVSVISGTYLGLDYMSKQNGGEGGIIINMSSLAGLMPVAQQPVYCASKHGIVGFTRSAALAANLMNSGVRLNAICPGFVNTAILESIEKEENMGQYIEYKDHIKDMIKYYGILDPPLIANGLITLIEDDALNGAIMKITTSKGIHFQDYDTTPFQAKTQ
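NADH formation kinetics: reaction with 30 uM PGE2 and 1 mM NAD+ (final), 20 nM enzyme, Tris-HCl pH 8 with Tween 20, after 15 min compound preincubation at room temperature. Fluorescence change, last versus first of five reads.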
PNC assembly inh: perinucleolar compartment assembly inhibition | PC3M PTB-GFP, PNC prevalence imaging, 16 h; hits give low values | activity change (PNC), negative = inhibition, % at 10 µM | actives 3.1% (n = 140,000);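 active = readout at or below -70, meaning at least 70% loss of cells showing the perinucleolar compartment, a nuclear body marking cancer cells; inconclusive = readout between -30 and a set limit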;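 also: plate controls were DMSO wells for no effect and camptothecin positive control wells for full effect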
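Compounds are pinned in duplicate onto adhered PC3M cells stably expressing GFP-tagged PTB and incubated 16 h at 37 C. Cells are then fixed, nuclei stained with Hoechst, and PNC-positive cells counted.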
ALDH1A1 inh: blocks purified human ALDH1A1 activity. actives 7.3% (n = 220,000). P00352. Purified ALDH1A1, NADH fluorescence, propionaldehyde substrate. Potency, µM (highest dose often 75.3 µM), for inactives: at the highest dose activity, negative = inhibition, usual class: inhibitors;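 also: potency is read from the fitted curve at half-maximal effect; plate controls were no enzyme wells and a reference inhibitor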
Target sequence (P00352 whole entry, looked up): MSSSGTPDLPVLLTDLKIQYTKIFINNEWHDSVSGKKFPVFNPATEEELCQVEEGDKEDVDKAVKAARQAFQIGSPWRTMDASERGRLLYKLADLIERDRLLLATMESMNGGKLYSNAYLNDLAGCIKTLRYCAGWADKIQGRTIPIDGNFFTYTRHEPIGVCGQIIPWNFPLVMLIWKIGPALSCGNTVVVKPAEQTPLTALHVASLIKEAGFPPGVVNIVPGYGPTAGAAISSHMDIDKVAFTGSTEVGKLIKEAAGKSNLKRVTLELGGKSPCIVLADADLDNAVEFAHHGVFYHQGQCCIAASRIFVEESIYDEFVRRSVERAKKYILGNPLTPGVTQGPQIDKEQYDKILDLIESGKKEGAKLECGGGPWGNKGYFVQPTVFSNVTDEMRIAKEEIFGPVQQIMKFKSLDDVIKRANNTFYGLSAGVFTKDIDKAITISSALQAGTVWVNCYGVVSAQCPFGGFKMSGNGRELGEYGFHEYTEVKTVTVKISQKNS
Numbers without * were called inactive; u = inconclusive; x = not tested or not shown; ! = a repeat was not active; [ ] = dose if it differs, or a comment. Only some compounds are listed: those with a hit (about 11% of all), similar ones and a draw of the others. Unless noted, calls follow the shape of the dose curve; as a rule, active = well fitted inhibition curve with a large enough effect (not every such curve was filed as active); inconclusive = small, poorly fitted or top-dose-only effect, or another doubt; inactive = no such curve, though single readings can be large or run the other way. Unless noted, % is scaled to controls: 0 for no effect and ±100 for the full control effect.

SMILES	IMPase Li cell	IMPase inh	12-hLO inh	HPGD inh	PNC assembly inh	ALDH1A1 inh
O=C(Cn1nnc(-c2ccc(CN3CCOCC3)cc2)n1)N(c1ccccc1)c1ccccc1	13%	x	x	x	x	11µM*
CC(=O)C1CCN(Cc2ccccc2)CC1	37%[38.3 µM]	7	10%	-10%	25	-5%
CSc1ccc(/C=N/Nc2nc(C)cc(=O)[nH]2)cc1	8%	x	x	x	x	-4%
COc1ccc(C(=O)N2CCc3cc(OC)c(OC)cc3C2)cc1OC	-4%[38.3 µM]	0	-1%	-11%	32	-4%
Cc1cc(Cc2cc(C)c(N)cc2C)c(C)cc1N	7%	x	x	x	x	22µM*
COC(=O)c1c(NC(=S)Nc2cc(OC)c(Cl)cc2OC)sc2c1CCCCC2	-12%	x	-3%	u	u	6.3µM*
CC1(C)CC(=O)c2c(noc2-c2ccccc2)C1	7%[38.3 µM]	0	-1%	22µM*	-2	u
C/C(=N\Nc1ccc(F)cc1F)c1ccc(Br)s1	7%	x	x	x	x	13µM*
O=S(=O)(c1ccccc1)c1nc(-c2ccco2)oc1NCCCN1CCOCC1	7%	3	8%	-24%	-4	8.9µM*
CC(=O)c1cc(F)ccc1OCC(=O)N1CCN(c2ccc(F)cc2)CC1	-2%	x	x	x	x	25µM*
CCCCC(C)(C)[C@H](O)/C=C/[C@H]1[C@H](O)CC(=O)[C@@H]1C/C=C\CCCC(=O)O	-2%	x	-4%	-4%	x	-12%
CCc1nnc(NS(=O)(=O)c2ccc(NC(=S)NC(=O)c3ccc(OC)c(OC)c3)cc2)s1	3%	x	u	u	u	7.9µM*
O=C(/C=C\c1ccc(-c2ccccc2)o1)c1ccccc1	15%	-17	-18%	u	u	4µM*
O=S(=O)(Oc1ccccc1/C=N/n1cnnc1)c1ccccc1	1%	x	x	x	x	22µM*
Cc1ccc(C(=O)Oc2ccc(C(=O)COC(=O)C3CC(=O)N(Cc4ccco4)C3)cc2)cc1 (stereo unspecified)	-1%	u	-4%	u	-19	25µM*
N#Cc1c(-c2ccco2)c2c([nH]c1=S)CCCC2	-23%	-15	0%	16µM*	u	20µM*
Cc1cc2ccc(=O)oc2cc1OC[C@@H](O)C(C)(C)O	0%	-10	-6%	u	x	u
NS(=O)(=O)c1ccc(NC(=S)NCc2ccc3c(c2)OCO3)cc1	-7%	x	x	x	x	22µM*
CC(C)C(OC(=O)c1cccs1)C(=O)NCc1ccc2c(c1)OCO2 (stereo unspecified)	10%	x	x	x	x	-12%
CSc1nc(-c2ccco2)nn1S(=O)(=O)c1ccc(C)cc1	8%	-7	-2%	u	10	u
Cc1ccc(C(CC(=O)NCC2(c3ccccc3)CCCC2)c2ccccc2)c(O)c1 (stereo unspecified)	x	25	x	x	x	x
C=CCN(CC=C)S(=O)(=O)c1ccc(NC(=S)NC(=O)Cc2ccc(OC)cc2)cc1	17%[38.3 µM]	10	u	-12%	20	-8%
CC(=O)Nc1ccc(Br)c(Cl)c1	x	x	x	x	x	2%
CCOc1ccccc1C(=O)Nc1ccsc1C(=O)OC	11%	x	-4%	-10%	-110*	-11%
COc1cc(C(=S)N2CCN(c3cccc(Cl)c3)CC2)ccc1O	13%	x	x	x	x	3.5µM*
SMILES	IMPase Li cell	IMPase inh	12-hLO inh	HPGD inh	PNC assembly inh	ALDH1A1 inh
CCN1CCN(C(=S)NCCc2ccccc2)CC1	-18%[38.3 µM]	6	9%	-2%	36	-12%
COc1ccc(-c2cc(C(=O)OC(C)C(=O)Nc3c(C)n(C)n(-c4ccccc4)c3=O)c3ccccc3n2)cc1 (stereo unspecified)	13%	3	-1%	u	-86*	u
N#C/C(=N\O)c1nc(-c2ccccc2)cs1	-7%[38.3 µM]	-9	-9%	-26%	-127*!	0%
COc1ccc(CNC(=O)CSCc2cnn(-c3ccccc3)c2-n2cccc2)cc1	17%[38.3 µM]	8	-2%	-11%	16	u
CCc1ccc(NCCC(=O)c2ccc(Cl)cc2)cc1	11%[38.3 µM]	4	2%	-7%	-30	1.6µM*
O=CN[C@@H](Cc1cnc[nH]1)C(=O)O	-3%	x	9%[11.4 µM]	-6%	x	0%[13.5 µM]
COc1ccc(S(=O)(=O)N(CC(=O)NCCSc2ccccc2)c2ccc(Cl)cc2)cc1	x	6	x	x	x	x
O=C(COC(=O)c1cnc(Cl)c(Cl)c1)NCCC1=CCCCC1	3%	x	x	x	x	13µM*
Cc1cccc(C)c1NC(=O)CSc1nnc(-c2ccncc2)n1Cc1ccco1	-9%[38.3 µM]	6	-2%	-9%	2	17%
CCOC(=O)C1CCN(C(=O)CSc2ccc(Cl)cc2)CC1	1%	-2	2%	-7%	-100*	-1%
CC(C)C(c1nnnn1Cc1ccc(F)cc1)N1CCN(c2ccc(O)cc2)CC1 (stereo unspecified)	13%	x	x	x	x	4µM*
CC(C)Cn1c2c(c(O)c(C(=O)Nc3ccc(F)cc3)c1=O)CCCC2	x	6	-16%	x	17	u
O=C(O)c1c[nH]c2c(ccc3[nH]cc(C(=O)O)c(=O)c32)c1=O	-21%	x	-2%[11.4 µM]	-13%	x	-10%[13.5 µM]
Cc1cccc(-n2c(-c3ccccc3)cn3c4c(=O)[nH]c(=O)n(C)c4nc23)c1	x	2	x	x	x	x
CSc1nc2sc3c(c2c(=O)n1Cc1ccccc1)CCC(C(C)(C)C)C3 (stereo unspecified)	x	7	x	x	x	x
CC(C)CN1C(=O)c2ccc(C(=O)Nc3ccccn3)cc2C1=O	-9%[38.3 µM]	-2	-9%	-9%	-14	1.1µM*
S=C1NC=NC2N=CNC12 (stereo unspecified)	12%	x	-13%	u	x	2.2µM*
CCOc1ccc(OCc2cccc(C(=O)N3CCCC3)c2)cc1	20%[38.3 µM]	5	-4%	-11%	-20	-5%
Nc1nc2c([nH]c(=O)n2C2OC(CO)C(O)C2O)c(=O)[nH]1 (stereo unspecified)	5%	x	-3%	-7%	x	2%
CCOC(=O)C1CCCN(CC(O)COc2cccc(C)c2)C1 (stereo unspecified)	-11%	x	1%	25µM*	-13	7%
COc1ccccc1-c1n[nH]c(=S)n1-c1ccccc1	2µM*	u	3%	32µM*	u	u
FC(F)(F)c1cccc(NC(=S)Nc2cccc(NC(=S)Nc3cccc(C(F)(F)F)c3)n2)c1	x	x	x	x	x	25µM*
COc1ccc(OC)c(N=c2ssnc2Cl)c1	-1%[38.3 µM]	2	8.9µM*	3.2µM*	-15	1.6µM*
Cc1c(I)c(=O)n(-c2ccccc2)n1C	-8%	x	-1%[0.00818 µM]	-5%	x	1%
COc1ccc(-c2nc3ccccc3n3c(-c4ccc(OC)cc4)c4c(=O)n(C)c(=O)n(C)c4c23)cc1	x	2	x	x	x	x
COc1ccc2c(c1)CCN(C(=O)CCl)C2C1C(=O)CCCC1=O (stereo unspecified)	3%	x	4%	-5%	11	22µM*
